Experimental findings from ChEMBL document CHEMBL3988442, “University of Dundee, Small-Polar-MMV Screening Library” (2021) are described below.

Molecules are shown by their SMILES.

The test concerns the target AMP-activated protein kinase, AMPK (Homo sapiens) (UniProt P54646+O43741+P54619+Q9UGJ0+Q9Y478+Q13131+Q9UGI9). In words: AMP-dependent Kinase enzyme assay. An in vitro enzyme assay that detects ADP turnover that is directly proportional to AMPK activity. This uses naive AMPK that is activated during the assay with MK-8722. In kind it is functional. On the set-up: scale not given: direction of the effect not stated beside the values. To be noted: 30 µM.
Consider `Cc1cnn(C2CN(CCOc3ccccc3C#N)C2)c1`, for which the Percent Effect came out at 6.15%.

Take `Cc1nn(C)c(C)c1C1COCCN1C(=O)NC1CC1` (stereo not given): the Percent Effect was -1.36%.

In the case of `Cc1noc(C)c1C(=O)N1CCC(c2cc3cnccc3[nH]2)CC1`, the Percent Effect was 16.4%.

In the case of `N#Cc1cccc(NC(=O)N[C@H](CO)Cc2ccc(O)cc2)c1`, the Percent Effect worked out at 6.46%.

Take `COc1ccc(CCCC(=O)N2CCCC(n3cncn3)C2)cc1` (stereo not given): the Percent Effect was determined as 4.51%.

In the case of `O=C(CCC1CCCC1)N1C[C@H]2CC[C@@H]1CN(Cc1ccncc1)C2`, the Percent Effect worked out at 6.08%.

Consider `Cc1nn2cccnc2c1C(=O)NCc1ccccc1OC1CCC1`, for which the Percent Effect was 6.53%.

Consider `CCc1nnc(NC(=O)NCCN(C)C(=O)OC(C)(C)C)s1`, for which the Percent Effect was -3.38%.

On to `Cc1cnc(N2CCN(C(C)C(N)=O)CC2)nc1` (stereo not given), for which the Percent Effect was -0.289%.

As to `O=C(CC1COCCN1)N1CCC(N2CCc3ccccc3C2)CC1` (stereo not given), the Percent Effect is -4.72%.

Turning to `CC(NCc1cccc(COC2CCCC2)c1)c1cnn(C)c1` (stereo not given), the Percent Effect was 3.6%.

On to `Cc1cc(C)cc(OCCN(C)C2CCOC2=O)c1` (stereo not given), for which the Percent Effect is -0.216%.

For the compound `O=C(Cc1c(F)cccc1Cl)Nc1cccc(N2CCCC2)c1`, the Percent Effect is -5.51%.

On to `Cc1cccc(C(C)C)c1NC(=O)CN(C)C(C)c1nccs1` (stereo not given), for which the Percent Effect was -7.09%.

Regarding `CCNC(=O)C1CCN(Cc2ccc(C(=O)Nc3nnc(C)s3)cc2)C1` (stereo not given), the Percent Effect was -2.87%.

For the compound `O=C(COCc1ccccc1)NCc1ccc(O)c(F)c1`, the Percent Effect worked out at 8.21%.

With `COc1ccccc1N1CCN(C(=O)CCc2nncn2C)C(C)C1` (stereo not given), the Percent Effect was 24.5%.

Regarding `Cc1cc(N(C)C)nc(N2CCn3c(C)nnc3C2)n1`, the Percent Effect is -2.14%.

As to `COc1ccc(Cl)cc1C(=O)N1C[C@H](C(C)C)[C@@H](N)C1`, the Percent Effect stood at 6.24%.

Consider `COc1ncc(NCc2cc(C#N)cs2)cc1C(N)=O`, for which the Percent Effect is 6.61%.

Turning to `O=S(=O)(NCC1(c2cccs2)CCCC1)c1cccnc1`, the Percent Effect is -4.96%.

Take `CCc1cc(N2CCC(NCCc3ccc(C)o3)CC2)nc(C)n1`: the Percent Effect turned out to be 5.69%.

`O=S1(=O)NC(C2CCCN(S(=O)(=O)N3CCCC3)C2)=Nc2ccccc21` (stereo not given): the Percent Effect was 13.9%.

Regarding `Cc1oc(-c2ccco2)nc1CN1CCc2cncnc2C1`, the Percent Effect is -10.6%.

In the case of `CCS(=O)(=O)NCC(=O)N(C1CC1)C1Cc2ccccc2C1`, the Percent Effect was -4.92%.

In the case of `CNS(=O)(=O)c1ccc(CNC(=O)NCc2cc[nH]n2)cc1`, the Percent Effect was determined as 2.83%.

In the case of `O=C1C(N2CCOCC2)CCCN1Cc1cccc(C(F)(F)F)c1` (stereo not given), the Percent Effect came out at 5.78%.

`Cn1nccc1CN1CCOC(c2ccc(-c3cncnc3)cn2)C1` (stereo not given): the Percent Effect was 9.64%.

As to `Cc1ccc(-c2cc(C(=O)NCC3CCOC3)n[nH]2)s1` (stereo not given), the Percent Effect is -4.75%.

Take `c1cnc(N2CCC(c3nccn3CC3CC3)CC2)nc1`: the Percent Effect stood at 9.63%.

As for `CCN(C)C(=O)c1cccc(S(=O)(=O)NCCc2csc(N)n2)c1`, the Percent Effect was -0.697%.

On to `CN(Cc1cc(Br)cs1)Cc1nnsc1Cl`, for which the Percent Effect came out at 15.7%.

For `Cc1ccc(-n2cc(CN3CCOCC(CN(C)C)C3)cn2)cc1C` (stereo not given), the Percent Effect was determined as 8.42%.

For the compound `CC(C)c1cc(C2CCN(C(=O)Cn3cnnn3)CC2)[nH]n1`, the Percent Effect amounted to 12.8%.

As for `CCN1CCC(CC(=O)NCCc2nc(C)cc(C)n2)CC1`, the Percent Effect was found to be 1.66%.

As to `Cc1nccn1-c1cccc(N2CCC(OCC3CCCCO3)CC2)n1` (stereo not given), the Percent Effect was found to be 6.51%.

On to `Cc1ccc(OCC2CCCN(C(=O)c3csc(CN(C)C)n3)C2)cc1` (stereo not given), for which the Percent Effect turned out to be 14.7%.

Turning to `CC1CN(C)CCN1C(=O)c1cccn1Cc1cccnc1` (stereo not given), the Percent Effect was -3.9%.

For `CCOc1ccccc1C(C(=O)O)N(C)Cc1nnc(C)o1` (stereo not given), the Percent Effect came to 4.89%.

As for `CC(C)C[C@@H](N)C(=O)N(C)Cc1csc(C(C)C)n1`, the Percent Effect was -10.4%.
